Results from PubChem BioAssay (NCI).
Compounds without any hit were thinned out: in the full panel of roughly 79,000, 15% have a hit. Values without a mark were called inactive. The source made the active and inactive calls. Rule as the data show it: active = growth inhibition above about 70%; inactive = the rest.

Key:
[1] = NCI Yeast Anticancer Drug Screen. Data for the rad50 strain (AID 155);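 also: 0% = growth of vehicle-only cultures of the same strain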; conditions: S. cerevisiae rad50 strain growth inhibition, hits give high values
How it was run: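 Compounds were tested on a yeast strain with an engineered DNA damage repair alteration; the reported value is growth inhibition normalised to vehicle treatment.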

[2] = NCI Yeast Anticancer Drug Screen. Data for the mec2-1 strain (AID 157); conditions: S. cerevisiae mec2-1 strain, hits give high values
How it was run: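 Vehicle-treated cultures served as reference for growth inhibition of compound-exposed mec2-1 yeast.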

[3] = NCI Yeast Anticancer Drug Screen. Data for the sgs1 mgt1 strain (AID 161);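 also: 0% = growth of cultures given vehicle only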; conditions: S. cerevisiae sgs1 mgt1 strain, hits give high values
How it was run: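 Genetically altered yeast, compound exposure, growth inhibition relative to vehicle.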

[4] = NCI Yeast Anticancer Drug Screen. Data for the cln2 rad14 strain (AID 165);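 also: 0% = growth equal to vehicle treated cultures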; conditions: S. cerevisiae cln2 rad14 strain, hits give high values
How it was run: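 Each compound was tested on cln2 rad14 yeast. Inhibition of growth was calculated against vehicle-exposed controls.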

[5] = NCI Yeast Anticancer Drug Screen. Data for the bub3 strain (AID 167); conditions: S. cerevisiae bub3 mutant strain, hits give high values
How it was run: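 Growth of a checkpoint-deficient yeast mutant is measured after compound exposure. Values represent inhibition relative to vehicle.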

[6] = NCI Yeast Anticancer Drug Screen. Data for the mlh1 rad18 strain (AID 175); conditions: S. cerevisiae mlh1 rad18 strain growth inhibition, hits give high values
How it was run: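 Vehicle-treated cultures served as the reference for growth inhibition in a yeast strain carrying DNA damage repair alterations exposed to each compound.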

[7] = at 5.0 µM (retest, dose inferred, filed as 0.5)
[8] = at 50.0 µM (retest, dose inferred, filed as 5.0)

SMILES	growth inhibition [1, 7] [%]	growth inhibition [1, 8]	growth inhibition ([1]; at 50.0 µM)	growth inhibition [2, 7] [%]	growth inhibition [2, 8]	growth inhibition ([2]; at 50.0 µM)	growth inhibition [3, 7]	growth inhibition [3, 8]	growth inhibition ([3]; at 50.0 µM)	growth inhibition [4, 7] [%]	growth inhibition [4, 8]	growth inhibition ([4]; at 50.0 µM)	growth inhibition [5, 7] [%]	growth inhibition [5, 8]	growth inhibition ([5]; at 50.0 µM)	growth inhibition [6, 7] [%]	growth inhibition [6, 8]	growth inhibition ([6]; at 50.0 µM)
CCCCCC(C)[P+](c1ccccc1)(c1ccccc1)c1ccccc1 (configuration not stated)	54	98% (active)	90.8% (active)	48	99% (active)	90.9% (active)	71% (active)	99% (active)	90% (active)	61	98% (active)	90.1% (active)	69	99% (active)	91% (active)	45	98% (active)	88.5% (active)
COc1ccccc1NC(=O)c1ccccc1F	-154	41%	-2.5%	-47	-41%	10.7%	-61%	-17%	0.2%	-60	-72%	4.65%	-70	9%	-3.5%	-147	-43%	-9.6%
CC(=O)Nc1ccc(/C=N\NC(=O)c2ccco2)cc1	-5	4%	-7.6%	-10	-7%	-2.6%	-4%	5%	-1.1%	-13	1%	-3.1%	-8	-12%	-8.45%	-2	-12%	0.4%
Clc1ccc(C2SCc3nc4ccccc4n32)cc1Cl (configuration not stated)	-8	95% (active)	97.2% (active)	1	97% (active)	98.1% (active)	15%	96% (active)	98% (active)	-16	95% (active)	95.6% (active)	7	96% (active)	96.8% (active)	3	96% (active)	95% (active)
COc1ccc(/C=N/NS(=O)(=O)c2ccccc2)cc1	0	-2%	99.1% (active)	-2	4%	99.3% (active)	0%	3%	99% (active)	-10	-7%	98% (active)	2	11%	99.2% (active)	-2	7%	99% (active)
C1CCC2CC3(CCNCC3)CCC2C1 (configuration not stated)	14	55%	75.2% (active)	9	55%	55.4%	16%	79% (active)	88.4% (active)	12	82% (active)	83.7% (active)	11	66%	86.8% (active)	9	73% (active)	92% (active)
Oc1cc(Br)ccc1/C=N/Nc1ccccn1	-8	46%	-38.4%	-11	60%	-13.6%	-19%	6%	15.6%	-1	53%	-21.8%	0	46%	-3.4%	-10	27%	1.05%
CC(C)/C(Cl)=N/OC(NC(=O)Nc1ccc(Cl)c(Cl)c1)(C(F)(F)F)C(F)(F)F	7	99% (active)	99.2% (active)	9	100% (active)	99.6% (active)	5%	100% (active)	99.5% (active)	26	99% (active)	99.2% (active)	40	100% (active)	99.5% (active)	23	99% (active)	99.5% (active)
C/C(=N\O)c1ccc2cc(Br)c3ccccc3c2c1	12	98% (active)	96.2% (active)	1	98% (active)	97.4% (active)	-1%	98% (active)	98% (active)	-20	96% (active)	96% (active)	8	98% (active)	95.5% (active)	3	98% (active)	96.7% (active)
